The test system of test [1] is Zika virus NS2B-NS3 protease (linked construct). The test is described as follows: Primary screen NINDS Rhodamine qHTS for Zika virus inhibitors (AID 1347160). Also: nearly all actives have a fitted effect of over 55% in size. The method, boiled down: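 In 10 mM Tris-HCl pH 8.0 containing 0.01% Tween 20, linked NS2B-NS3 protease (25 nM final) is exposed to test compounds for 15 min. Cleavage of 1.5 microM Rhodamine110 substrate is tracked by fluorescence over 15 min.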
On the technique in general: Quantitative high-throughput screening tests each substance at several concentrations.

The nature of test [2]: qHTS to identify inhibitors of the type 1 interferon - major histocompatibility complex class I in skeletal muscle: primary screen against the NCATS Mechanism Interrogation Plate v5.0 (MIPE) Libary (AID 1347411). Also: potency is read from the fitted curve at half-maximal effect; nearly all actives have a fitted effect of over 65% in size. Summed up: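 Immortalized human C25cl48 myoblasts with HiBit knocked into endogenous HLA-B*08:01 were stimulated with 4.0 ng/ml IFN-beta and exposed to compounds (11-point 1:3 titration, top 46 uM final) for 24 hrs at 37 C; HiBiT lytic luminescence measured.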

Test [3] has as its target Calcium and integrin-binding protein 1 (Homo sapiens) (UniProt Q99828). The test is described as follows: Primary qHTS for Identification of Calcium Integrin Binding Protein 1 (CIB1) Competitor (AID 1508620).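 Also: GST tagged CIB1 binding a fluorescein labelled alphaIIb integrin peptide tracer; top concentration of the series differs between compounds; % is scaled to controls: 0 for no effect and ±100 for the full control effect.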 Summed up: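 Fluorescence polarization competition: CIB1-GST (1 uM final) preincubated with compound 15 min at room temperature, then FITC-labeled alphaIIb peptide (100 nM final) added for another 15 min. Polarization read at Ex 480/Em 540.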

Test [4] is described as follows: Primary qHTS for inhibitors of nuclear receptor binding SET domain protein 2 (NSD2) in an isogenic RCH-ACV NSD2 p.E1099K mutant (9B) (AID 1645876). Also: potency is read from the fitted curve at half-maximal effect; nearly all actives have a fitted effect of over 70% in size.
Test [5] in a line: Primary qHTS for inhibitors of nuclear receptor binding SET domain protein 2 (NSD2) in an RCH-ACV wild type WT cells (2C) (AID 1645877). Also: potency is read from the fitted curve at half-maximal effect; nearly all actives have a fitted effect of over 70% in size.
Test [6] deals with Glutathione peroxidase 1 (Homo sapiens) (UniProt P07203). The test is described as follows: Primary qHTS Assay for Inhibitors of Recombinant Selenoprotein Glutathione Peroxidase 1 (GPX1) (AID 1845191). Also: nearly all actives have a fitted effect of over 65% in size. The method, boiled down: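 Recombinant GPX1 (10 nM final) was preincubated with compound for 30 min at room temperature, then reacted with 1 mM GSH, 0.5 mM CHP, 0.5 mM NADPH and 100 nM glutathione reductase; NADPH fluorescence (340/450 nm) was read at 0 and 15 min.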

The target in test [7] is Phospholipid hydroperoxide glutathione peroxidase GPX4 (Homo sapiens) (UniProt P36969). The test is described as follows: Primary qHTS Assay for Inhibitors of Recombinant Selenoprotein Glutathione Peroxidase 4 (GPX4) (AID 1845192). Also: % is scaled to controls: 0 for no effect and ±100 for the full control effect; nearly all actives have a fitted effect of over 65% in size. The conditions noted are these: outcome: dose series up to 50 µM unless noted. The method, boiled down:
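GR-coupled readout: 100 nM GR, 1 mM GSH, 0.5 mM NADPH; NADPH fluorescence (ex 340/em 450 nm) read at t=0 and after 15 min RT. GPX4 200 nM, preincubated 30 min with compound; substrate 0.5 mM CHP.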

Test [8] concerns the target Luciferin 4-monooxygenase (Photinus pyralis) (UniProt P08659). The test is described as follows: Primary firefly luciferase (FLuc) qHTS assay for identification of artifact compounds. (AID 1845220). Also: nearly all actives have a fitted effect of over 60% in size. The method, boiled down:
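In this counter-screen for luciferase artifacts, test compounds met substrate (10 uM each luciferin and ATP) before 10 nM enzyme started the reaction. Light output was measured 5 min later.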

A short description of test [9]: Primary redox qHTS assay for identification of artifact compounds. (AID 1845223).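 Also: 0% = DMSO and 100% = reference compound.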 Summed up: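 Amplex Red (25 uM) and HRP (250 mU/mL) in HBSS, with compounds for 15 min, then 250 uM DTT for 30 min, room temperature, dark. Fluorescence 525/598 nm read; normalized to DMSO and 10 uM DA3003; Hill fit.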
A short description of test [10]: qHTS drug screen for cell cycle checkpoint inhibitors in PARPi-resistant BRCA-mutant ovarian cancer cell lines. (AID 1963452; calls by dose curve). The conditions noted are these: PEO1/OlaR viability, CellTiter-Glo luminescence, 96 h, stronger effect = lower value. Summed up: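 PEO1, PEO4 and PEO1/OlaR ovarian cancer cells, 600 per well, exposed 96 h at 37C to a dilution series. Viability read by CellTiter-Glo luminescence, normalized to DMSO and empty wells; activity summarized as Z-AUC.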

For the next test, the system named is JEG-3. The test is described as follows: Primary qHTS to identify gynecologic anti-cancer compounds using libraries of approved drugs and bioactive compounds (AID 1345084). Also: % is scaled to controls: 0 for no effect and ±100 for the full control effect; nearly all actives have a fitted effect of over 55% in size. The conditions noted are these: Gynecologic cancer cell panel viability, ATPlite luminescence, 48 h; series mostly up to 57.5 µM. Summed up:
(§1)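 In this quantitative HTS, cell killing is estimated from loss of ATP-dependent luciferase light. Cells see five compound concentrations over a 48 h exposure.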

Another test deals with OV90. Described as above. The conditions noted are these: Gynecologic cancer cell panel viability, ATPlite luminescence, 48 h; series mostly up to 57.5 µM. Summed up: as §1
Background: In ATP-based viability assays light output follows the ATP content of the culture.

The subject of test [11] is Zika virus NS2B-NS3 protease (unlinked complex). The test is described as follows: Primary screen GU Rhodamine qHTS for Zika virus inhibitors: Unlinked NS2B-NS3 protease assay (AID 1347159). Also: % is scaled to controls: 0 for no effect and ±100 for the full control effect; nearly all actives have a fitted effect of over 60% in size. The method, boiled down:
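Percent inhibition derives from the 15-min fluorescence change (ex 480, em 540 nm), normalized to no-enzyme and no-inhibitor wells. Reactions contained 25 nM NS2B-NS3 complex and 1.5 microM substrate in 10 mM Tris-HCl pH 8.0.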

Test [12] deals with Nanoluciferase (engineered Oplophorus gracilirostris luciferase). The test is described as follows: Primary Nanoluciferase (NLuc) qHTS assay for identification of artifact compounds. (AID 1845222).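 Also: NLuc secreted into diluted conditioned medium of S16 cells; 0% = DMSO and -100% = no enzyme.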 Summed up:
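Using secreted nanoluciferase in S16 culture medium (0.22 um filtered, 1:55 dilution), compounds were preincubated 15 min at RT. Signal was generated with Nano-Glo reagent (1:100) over 5 min.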

The subject of another test is HeLa. The test is described as follows: Primary qHTS to identify gynecologic anti-cancer compounds using libraries of approved drugs and bioactive compounds (AID 1345084). Also: % is scaled to controls: 0 for no effect and ±100 for the full control effect; nearly all actives have a fitted effect of over 55% in size. The conditions noted are these: Gynecologic cancer cell panel viability, ATPlite luminescence, 48 h; series mostly up to 57.5 µM. Summed up: as §1
The test system of another test is Hek293T. The description is as above. The conditions noted are these: Gynecologic cancer cell panel viability, ATPlite luminescence, 48 h, control line for the selectivity index; series mostly up to 57.5 µM. The method, boiled down:
as §1

Another test relates to Tov112D. Described as above. The conditions noted are these: Gynecologic cancer cell panel viability, ATPlite luminescence, 48 h; series mostly up to 57.5 µM. Summed up:
as §1

The nature of test [13]: P-glycoprotein substrates identified in KB-8-5-11 adenocarcinoma cell line, qHTS therapeutic library screen (AID 1346987). Also: potency is read from the fitted curve at half-maximal effect; nearly all actives have a fitted effect of over 65% in size. The method, boiled down:
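KB-8-5-11: colchicine-selected sub-line of KB-3-1 over-expressing P-gp; assay medium lacked colchicine. 72 h drug exposure at 37 degree C, CellTiter-Glo.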

Test [14] is described as follows: Drug repurposing screens with cells derived from glioblastoma tumor samples (AID 1345199). Also: % is scaled to controls: 0 for no effect and ±100 for the full control effect; nearly all actives have a fitted effect of over 40% in size. The conditions noted are these: GBM patient neurospheres viability, ATP luminescence, 48 h; at 45.9 µM (top of the series); tumour line D. Summed up:
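Four patient lines of CD133+ GBM neurospheres were screened at several concentrations; hits were retested in those lines plus three slower-growing GBM lines, using 48-hour treatment and ATP-based viability.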

Setting [15] is: measured here: PEO1 parental Z-AUC.

Several values for one entry are separate records, joined by “and”; a condition that tells them apart may be missing. Identical values can stand only once. Inconclusive results are not listed. Activity calls are given as the source filed them. Unless noted, calls follow the shape of the dose curve; as a rule, active = well fitted curve in the direction sought with a large enough effect; inconclusive = small, poorly fitted or top-dose-only effect, or another doubt; inactive = no such curve, though single readings can be large; an effect the other way counts as inactive or inconclusive.

Sequence of Calcium and integrin-binding protein 1 (Homo sapiens) (Q99828 whole entry, looked up): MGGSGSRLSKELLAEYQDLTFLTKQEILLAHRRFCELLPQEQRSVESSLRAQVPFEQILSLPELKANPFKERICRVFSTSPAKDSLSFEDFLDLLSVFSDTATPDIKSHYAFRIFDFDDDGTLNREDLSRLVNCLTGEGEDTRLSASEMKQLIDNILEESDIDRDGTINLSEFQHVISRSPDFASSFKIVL
Sequence of Phospholipid hydroperoxide glutathione peroxidase GPX4 (Homo sapiens) (P36969 whole entry, looked up): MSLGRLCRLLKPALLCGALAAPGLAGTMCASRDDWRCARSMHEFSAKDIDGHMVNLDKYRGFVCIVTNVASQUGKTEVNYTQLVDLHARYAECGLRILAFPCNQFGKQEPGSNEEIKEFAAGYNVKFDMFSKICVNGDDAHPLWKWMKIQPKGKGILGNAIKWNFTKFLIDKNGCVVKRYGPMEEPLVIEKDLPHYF
Sequence of Glutathione peroxidase 1 (Homo sapiens) (P07203 whole entry, looked up): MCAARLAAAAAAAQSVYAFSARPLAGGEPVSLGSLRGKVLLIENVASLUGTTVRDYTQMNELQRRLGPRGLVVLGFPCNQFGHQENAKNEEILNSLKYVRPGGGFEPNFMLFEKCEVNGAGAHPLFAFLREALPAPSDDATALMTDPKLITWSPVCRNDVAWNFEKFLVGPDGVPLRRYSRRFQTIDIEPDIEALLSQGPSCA

Regarding `C=CC(=O)Nc1cccc(Nc2nc(Nc3ccc(Oc4ccnc(C(=O)NC)c4)cc3)ncc2F)c1`, the Potency result (in test [1]; in [6]; in test [7]; in [8]; in test [9]; with JEG-3) was “inactive” each time. Besides, the Potency result with OV90 was “inactive”. Moreover, the Potency in test [2] is 18.6 µM (active); in test [4] it was 10.3 µM (active) and 5.9 µM (active); in test [5] it was 10.3 µM (active) and 6.61 µM (active). The result in [3] was inactive. For the same compound, the figures for the Z-AUC in [10], in [10] (setting [15]) and in test [10] (measured here: PEO4 Z-AUC) were -0.493 (inactive), -0.105 and -0.427, respectively.

As for `NC(=Nc1ccc(CCNCc2cccc(Cl)c2)cc1)c1cccs1`, the Potency result in test [11], in test [1], in [6], in [7], in test [8] and in test [12] was “inactive” throughout. Also, the Potency result (in [9]; in the test on HeLa; with Hek293T; with Tov112D) was “inactive” each time. Besides, the result in test [3] was inactive. Besides, the Potency in test [4] and in test [5] was 11.5 µM (active) throughout.

With `COc1cc(N2CCN(C)CC2)ccc1Nc1nccc(-c2cn(C)c3cnccc23)n1`, the Potency in test [13] is 16.4 µM (active); in test [4], 7.28 µM (active) and 8.33 µM (active); in [5], 5.15 µM (active) and 4.17 µM (active). Besides, in test [3], the result was inactive. In addition, the Potency entry (in test [6]; in test [7]; in [8]; in test [9]; with HeLa; with Hek293T) was “inactive” each time. Moreover, the Potency entry in the test on JEG-3 and in the test on Tov112D was “inactive” in each case. Moreover, the Z-AUC is -0.0606 (inactive) in test [10], 0.299 in test [10] (setting [15]) and 0.437 in test [10] (measured here: PEO4 Z-AUC).

Consider `CCOc1ccc(-c2nc(-c3cccc4c3CCC4NCCO)no2)cc1OCC` (configuration not stated), for which the Potency result in test [1], in test [6], in test [7], in test [8], in test [12] and in test [9] was “inactive” throughout. Moreover, the Potency result with HeLa, with Hek293T, in the test on JEG-3 and in the test on Tov112D was “inactive” each time. In addition, in test [3], the result was inactive. The Potency in test [4] was 6.49 µM (active); in [5], 7.28 µM (active).

Regarding `COC(=O)/C=C/C(=O)N(O)CCCCNCc1ccc(COC(=O)Nc2cccc3ccccc23)cc1`, the Potency entry in [1], in test [6], in test [7], in [8], in test [12] and in [9] was “inactive” each time. Further, the Potency entry in the test on HeLa, in the test on JEG-3, in the test with OV90 and in the test on Tov112D was “inactive” in each case. In addition, the values for the Potency in test [2] and in test [4] were 13.1 µM (active) and 9.34 µM (active), respectively. For the same compound, the outcome in test [3] was inactive. For the same compound, the Z-AUC in test [10] was 0.336 (inactive); in test [10] (setting [15]), 0.0181; in test [10] (measured here: PEO4 Z-AUC), 0.131.

In the case of `C/C1=C2N=C(/C=C3N=C(/C(C)=C4\[N-]C(C(CC(N)=O)C4(C)CCC(=O)NCC(C)OP(=O)([O-])OC4C(CO)OC(n5cnc6cc(C)c(C)cc65)C4O)C4(C)N=C1C(CCC(N)=O)C4(C)CC(N)=O)C(CCC(N)=O)C\3(C)C)C(CCC(N)=O)C/2(C)CC(N)=O.[CH3-].[Co+3]` (configuration not stated), the activity, negative = cell killing in test [14] was -36.9% (inactive).

Values taken from PubChem BioAssay (NCATS).
